The full ranking holds about 18,000 sequences; the median of “log2 normalized intensity” is about 0.39, and the highest 2% start at about 6.6. This excerpt belongs to a sample that is enriched for the highest values.

This assay addresses T1, HNF4alpha2 (COS-7 nuclear extract) (Homo sapiens, UniProt P41235 1-474).
T1 sequence: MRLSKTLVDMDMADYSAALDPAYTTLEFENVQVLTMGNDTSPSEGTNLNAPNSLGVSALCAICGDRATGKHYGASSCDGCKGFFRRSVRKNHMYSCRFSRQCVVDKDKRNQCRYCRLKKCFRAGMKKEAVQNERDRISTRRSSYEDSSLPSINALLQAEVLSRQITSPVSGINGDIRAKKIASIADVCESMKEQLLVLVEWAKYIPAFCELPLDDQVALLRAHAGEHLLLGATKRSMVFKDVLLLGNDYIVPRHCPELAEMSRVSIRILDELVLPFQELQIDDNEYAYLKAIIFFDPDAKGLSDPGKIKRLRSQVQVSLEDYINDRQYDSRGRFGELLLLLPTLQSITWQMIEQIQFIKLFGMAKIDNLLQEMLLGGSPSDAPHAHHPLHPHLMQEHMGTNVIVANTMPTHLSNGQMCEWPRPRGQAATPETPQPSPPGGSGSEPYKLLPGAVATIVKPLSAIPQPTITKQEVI
Kind of assay: protein-binding microarray; COS-7 nuclear extract on double-stranded Agilent 4x180k PBM; binding buffer, salt, pH and temperature not given in the material; high values mean tight binding. To be noted: chain copies: 2; label: 3' end of strand 1 on the slide; dsDNA, one strand shown. The method, boiled down: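 Binding signal was defined as the normalized, background-corrected gProcessedSignal reported by Agilent software. It came from nuclear extracts of COS-7 cells transiently transfected with a human HNF4α isoform expression vector, applied to a custom Agilent SurePrint G3 4x180k array. That array held ~44,000 test sequences in quadruplicate as double-stranded ~60-nt oligonucleotides, and bound HNF4α was imaged at 2-µm resolution on an Agilent G2565CA scanner.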
As for “TGGGTGGGGGAAGTGTGGTCAAGGGTCAGTGCCTAGGGAGATTAGAGTATCGGTCGA”, the binding signal was 4 log2 normalized intensity.

Regarding “AGGAGATGTGGTGGACTTTAACGACCTTTGGCCTAGGGAGATTAGAGTATCGGTCGA”, the binding signal was determined as 4.66 log2 normalized intensity.

For the sequence “CAAAGTTCAAGGTCCAGCCTACCCACCCACGCCTAGGGAGATTAGAGTATCGGTCGA”, the binding signal is 4.66 log2 normalized intensity.

Regarding “TGAAGCGACCCCTCGAGGCAACCTTTGACCGCCTAGGGAGATTAGAGTATCGGTCGA”, the binding signal was 8.54 log2 normalized intensity.

As to “GAACTCTGACCTTTGCCCCCAGCCTCTCACGCCTAGGGAGATTAGAGTATCGGTCGA”, the binding signal is 8.72 log2 normalized intensity.

In the case of “CATGCTCCCCACCCCCAACTTCCCCAACCCGCCTAGGGAGATTAGAGTATCGGTCGA”, the binding signal amounted to 6.67 log2 normalized intensity.

Turning to “CTAAAAACATTGTGGAGCTCATGTAAGGTCGCCTAGGGAGATTAGAGTATCGGTCGA”, the binding signal was 1.62 log2 normalized intensity.

Consider “TACCCCTGTGGTTGACCTTTAGTCTCTAGCGCCTAGGGAGATTAGAGTATCGGTCGA”, for which the binding signal is 6.48 log2 normalized intensity.

As for “TGCTTGGAATGCTATTTGCATTGACACAACGCCTAGGGAGATTAGAGTATCGGTCGA”, the binding signal is 0.296 log2 normalized intensity.

Turning to “TTGGACTTTGACCTCCAAAATTATAAGTCAGCCTAGGGAGATTAGAGTATCGGTCGA”, the binding signal worked out at 8.25 log2 normalized intensity.

As to “TTGTCAGTGCCCTATACAGACCTTTGTATAGCCTAGGGAGATTAGAGTATCGGTCGA”, the binding signal turned out to be 2.96 log2 normalized intensity.

As to “CTTACTCTCTCCCTCCTCCTTTTTTTCCCCGCCTAGGGAGATTAGAGTATCGGTCGA”, the binding signal was determined as 2.98 log2 normalized intensity.

For “TCTCTGGGTCAAAGGTCATCGCACCGGCAGGCCTAGGGAGATTAGAGTATCGGTCGA”, the binding signal was 7.15 log2 normalized intensity.

With “CCTTTGGTCTAAACCTACTTAGATCAAGATGCCTAGGGAGATTAGAGTATCGGTCGA”, the binding signal is -0.394 log2 normalized intensity.

As to “GTGCTCCCTCCCCCTGCATGAACCTTTGCTGCCTAGGGAGATTAGAGTATCGGTCGA”, the binding signal is 3.19 log2 normalized intensity.

In the case of “TCCCTTTGATATTTATCAAGATGAACTTTGGCCTAGGGAGATTAGAGTATCGGTCGA”, the binding signal turned out to be 4.93 log2 normalized intensity.

Turning to “TCTGCAGACATGGACTCTGGGATCTCAGGGGCCTAGGGAGATTAGAGTATCGGTCGA”, the binding signal amounted to 1.24 log2 normalized intensity.

Turning to “CACCCCCATCTATGCACTCTCACCTTGGGGGCCTAGGGAGATTAGAGTATCGGTCGA”, the binding signal stood at 0.591 log2 normalized intensity.

“ATTTGGACTTTTACTCTTAGAGATAATGGGGCCTAGGGAGATTAGAGTATCGGTCGA”: the binding signal was 2.13 log2 normalized intensity.

For the sequence “AAAGTCTTTCTCTTTCAAGATAACAAGGCAGCCTAGGGAGATTAGAGTATCGGTCGA”, the binding signal was determined as 1.37 log2 normalized intensity.

“CATGACCTTTGGACTGTGACCCCACCTCTCGCCTAGGGAGATTAGAGTATCGGTCGA”: the binding signal was determined as 7.45 log2 normalized intensity.

As to “CCCTACTGTACCCTATGCACCCCACAGTGCGCCTAGGGAGATTAGAGTATCGGTCGA”, the binding signal was 2.11 log2 normalized intensity.

As for “AGCCTCTATGTCAGGCCATTTCACCTTTGCGCCTAGGGAGATTAGAGTATCGGTCGA”, the binding signal was determined as 3.72 log2 normalized intensity.

For the sequence “CCCCTTCTTAACATCAGAAGTTGGACTTTGGCCTAGGGAGATTAGAGTATCGGTCGA”, the binding signal came to 7.59 log2 normalized intensity.

With “ATTGGGATGGAGTAACTTGCTAAGTATAAAGCCTAGGGAGATTAGAGTATCGGTCGA”, the binding signal is -0.531 log2 normalized intensity.

On to “TAGGTTATCTTTGGAGAATGCCTTTTGTGTGCCTAGGGAGATTAGAGTATCGGTCGA”, for which the binding signal was 2.15 log2 normalized intensity.

Turning to “TGTTTTTTGCCCTTTGTACCCACACACACCGCCTAGGGAGATTAGAGTATCGGTCGA”, the binding signal amounted to 6.48 log2 normalized intensity.

On to “TGCTTCTTGGCCTCTTTGTTTACACTGTGAGCCTAGGGAGATTAGAGTATCGGTCGA”, for which the binding signal is 1.53 log2 normalized intensity.

As to “AAGGATCAAGGACCTGCTCTGGGGCTACCTGCCTAGGGAGATTAGAGTATCGGTCGA”, the binding signal worked out at -0.978 log2 normalized intensity.

“TCTCTCCCTCCTCCTTTTTTTCCCCTCCCTGCCTAGGGAGATTAGAGTATCGGTCGA”: the binding signal was determined as 4.61 log2 normalized intensity.

In the case of “CTCTCCCTCCTCTCTGAGCAGTCAAACTGGGCCTAGGGAGATTAGAGTATCGGTCGA”, the binding signal came to 1.96 log2 normalized intensity.

As to “TCCAAAAGGGCAGCAGTAACCCCCCAGGAGGCCTAGGGAGATTAGAGTATCGGTCGA”, the binding signal amounted to 3.7 log2 normalized intensity.

As for “ACACCAGGCCCTCGGCATCATGCCCTTTGGGCCTAGGGAGATTAGAGTATCGGTCGA”, the binding signal was 3.91 log2 normalized intensity.

Turning to “CTTTGCCCTCCCTAAATCCAGAGGTATTTGGCCTAGGGAGATTAGAGTATCGGTCGA”, the binding signal is 1.88 log2 normalized intensity.

Turning to “AAGGCTAGTCTTCTTTGGGGCTTAGATAGCGCCTAGGGAGATTAGAGTATCGGTCGA”, the binding signal was 0.431 log2 normalized intensity.

For “ATGTGGTCAAAACTTTGTTTGAGTTCCAAAGCCTAGGGAGATTAGAGTATCGGTCGA”, the binding signal was 1.07 log2 normalized intensity.

Consider “ATGAGATACCCATTCACATGACCTTTGTCCGCCTAGGGAGATTAGAGTATCGGTCGA”, for which the binding signal came out at 8.34 log2 normalized intensity.

In the case of “TGGGGTCTCGCTGCTTCGGCCTTTGACCTCGCCTAGGGAGATTAGAGTATCGGTCGA”, the binding signal worked out at 7.94 log2 normalized intensity.

As for “CTTTATACCTGTACGTTACTCTGTACCTCGGCCTAGGGAGATTAGAGTATCGGTCGA”, the binding signal is 1.19 log2 normalized intensity.

In the case of “TTCTGCCTTATCAGCGGCCCTGTGCTGCCCGCCTAGGGAGATTAGAGTATCGGTCGA”, the binding signal was found to be 0.0914 log2 normalized intensity.

On to “TCTATCTGTATTCTGAAGCCCTACAGCCCAGCCTAGGGAGATTAGAGTATCGGTCGA”, for which the binding signal worked out at -0.864 log2 normalized intensity.

As for “CCATGGTAAGAACTACAGTTGACCTTTGAAGCCTAGGGAGATTAGAGTATCGGTCGA”, the binding signal stood at 7.38 log2 normalized intensity.

For the sequence “CTTGACCTTTGATCCAGGCTCAGTGGGCGTGCCTAGGGAGATTAGAGTATCGGTCGA”, the binding signal is 4.91 log2 normalized intensity.

On to “CCATGACCTTTGTACTAATGATTTGTAAATGCCTAGGGAGATTAGAGTATCGGTCGA”, for which the binding signal was determined as 5.25 log2 normalized intensity.

As for “GACCTTTGAACACCACAAGTTTGAACTGCAGCCTAGGGAGATTAGAGTATCGGTCGA”, the binding signal is 5.05 log2 normalized intensity.

As for “CAAAGCCCCTTTCCACTCTACCGTCCTCCCGCCTAGGGAGATTAGAGTATCGGTCGA”, the binding signal was 1.91 log2 normalized intensity.

“AGGATGGGCCATGACCTTTACCCCCATTTGGCCTAGGGAGATTAGAGTATCGGTCGA”: the binding signal is 7.65 log2 normalized intensity.

Turning to “AGCCACCGCGCCCCGCCCCCAGTGCACCTTGCCTAGGGAGATTAGAGTATCGGTCGA”, the binding signal amounted to 5.11 log2 normalized intensity.

With “AACATGGACTTTGTTGTTTGCCTCTGAAAAGCCTAGGGAGATTAGAGTATCGGTCGA”, the binding signal was 2.31 log2 normalized intensity.

Consider “TGCTCCAGTAAAAGCTCTACCTGACCTCCCGCCTAGGGAGATTAGAGTATCGGTCGA”, for which the binding signal is 2.94 log2 normalized intensity.

On to “CCTTGGATCTCCTGCACCTGAACTTTGCTCGCCTAGGGAGATTAGAGTATCGGTCGA”, for which the binding signal is 6.35 log2 normalized intensity.

As to “AAATCCCCGCCTTTGACACAGGCGACCTTCGCCTAGGGAGATTAGAGTATCGGTCGA”, the binding signal was determined as 3.94 log2 normalized intensity.

For the sequence “CACCAGAAAAATGTACATGTGCAAAAGCACGCCTAGGGAGATTAGAGTATCGGTCGA”, the binding signal worked out at 0.628 log2 normalized intensity.

“ACTTTAACCTTTAGATTACTAGGAATTGATGCCTAGGGAGATTAGAGTATCGGTCGA”: the binding signal was found to be 0.914 log2 normalized intensity.

For the sequence “ATTGGGTCCACACATTCCTAGACCTTTGACGCCTAGGGAGATTAGAGTATCGGTCGA”, the binding signal was found to be 3.26 log2 normalized intensity.

“GGCTTGTACCTTGACCTTCTCTGTTAACCCGCCTAGGGAGATTAGAGTATCGGTCGA”: the binding signal stood at 4.27 log2 normalized intensity.

With “TGTCGTTTGCTTAGTCTTATCTGAGGTGCCGCCTAGGGAGATTAGAGTATCGGTCGA”, the binding signal came out at 0.932 log2 normalized intensity.

Consider “CCCAGGGACTTTGGCCTTACTTGGCCTGTTGCCTAGGGAGATTAGAGTATCGGTCGA”, for which the binding signal is 2.62 log2 normalized intensity.

As to “TCCAGTGGACATTGGCCCTTTGACCTTTAAGCCTAGGGAGATTAGAGTATCGGTCGA”, the binding signal was 7.47 log2 normalized intensity.

“TGATAAGCAAGATGACTTTGGTCTAGACACGCCTAGGGAGATTAGAGTATCGGTCGA”: the binding signal is 0.829 log2 normalized intensity.

On to “TGCTCAGGGAGAAGCAAATATGTGTCCTCTGCCTAGGGAGATTAGAGTATCGGTCGA”, for which the binding signal was 0.314 log2 normalized intensity.

The record behind these values is PMC10726135, “HNF4α isoforms regulate the circadian balance between carbohydrate and lipid metabolism in the liver”.
